From the supplement of paper PMC10127200
Structures can show the parent of a compound that is named as a salt.

The compounds below were run on 786-O (assay: Euclidean distance of Cell Painting phenotypic profile (signed KS, 77 features) to DMSO centroid (dimensionless distance); 5 or 10 uM (library dependent); higher = stronger phenotypic change vs DMSO (phenoactivity)). Details: 48 h.
Method in brief: (§1)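 Harmony extracted 77 features from 20X confocal images (9 fields/well) of stained cells, scoring each as a signed Kolmogorov-Smirnov statistic against same-plate vehicle wells. The cells, five cancer lines and a healthy fibroblast line, had received library compounds for 48 h at 10 or 5 uM depending on library, with 0.1% DMSO final. Phenoactivity is the Euclidean distance from each plate-position-corrected, correlation-weighted, top-dose replicate-averaged profile to the median vehicle profile.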

| SMILES | Euclidean distance |
| --- | --- |
| O=C(NOCC(O)CO)c1cc(Br)c(F)c(F)c1Nc1ccc(I)cc1F (stereo not given) | 1.97 |
| Nc1cccc(-c2cc3c(Oc4cccc(O)c4)ncnc3[nH]2)c1 | 1.73 |
| NCCCCCC(=O)O | 0.84 |
| CC[C@H]1OC(=O)[C@H](C)[C@@H](O[C@H]2C[C@@](C)(OC)[C@@H](O)[C@H](C)O2)[C@H](C)[C@@H](O[C@@H]2O[C@H](C)C[C@H](N(C)C)[C@H]2O)[C@](C)(O)C[C@@H](C)/C(=N\OCOCCOC)[C@H](C)[C@@H](O)[C@]1(C)O [Roxithromycin] | 1.03 |
| COc1cc(Nc2nc3ccccc3nc2NS(=O)(=O)c2ccc(NC(=O)c3ccc(C)c(OC)c3)cc2)cc(OC)c1 | 0.677 |
| O=C(O)Cc1ccccc1Nc1c(Cl)cccc1Cl [Diclofenac Sodium] | 1.2 |
| CCCCCCCCCCCCc1ccc(S(=O)(=O)Nc2nncs2)cc1 | 1.69 |
| CCCCOc1c(C(=O)c2c(F)cc(C)cc2F)c[nH]c2nncc1-2 | 1.55 |
| CCCNC(=O)Nc1ccc(Oc2ncnc3cc(OC)c(OC)cc23)cc1Cl | 0.633 |
| CS(=O)(=O)c1cccc(CNc2nc(Nc3ccc4c(c3)CCC(=O)N4)ncc2C(F)(F)F)c1 | 3.16 |
| CN(C)Cc1cccc(N/C(=C2\C(=O)Nc3cc(C(N)=O)ccc32)c2ccccc2)c1 | 1.11 |
| CC(C)C[C@@H](C(=O)N[C@H](C(=O)OC1CCCC1)c1ccccc1)[C@H](O)C(=O)NO [Tosedostat (CHR2797)] | 0.679 |
| CC(C)[C@H](O)C(=O)N[C@@H](C)C(=O)N[C@@H]1C(=O)N(C)CCc2ccccc21 | 1.12 |
| N=c1ccn2c(n1)O[C@H]1[C@H](O)[C@@H](CO)O[C@H]12 [Cyclocytidine HCl] | 3.43 |
| O=NN(CCCl)C(=O)NCCCl [Carmustine] | 1.97 |
| CC(C)c1cnn2c(NCc3ccccc3)cc(NCCCCCCN)nc12 | 0.657 |
| CN(C)Cc1cccc(N=C(c2ccccc2)c2c(O)[nH]c3cc(C(=O)N(C)C)ccc23)c1 | 0.777 |
| O=S(=O)(NCCNC/C=C/c1ccc(Br)cc1)c1cccc2cnccc12 | 2.02 |
| CCOC(=O)[C@H](CCc1ccccc1)N[C@H]1CCCN2CCC[C@@H](C(=O)O)N2C1=O [Cilazapril Monohydrate] | 1.14 |
| Cc1cc(NC(=O)Nc2ccc(N(C)C)cc2)c2cc(F)cc(F)c2n1 | 0.716 |
| Cc1ccc(-n2nc(C(C)(C)C)cc2NC(=O)Nc2ccc(OCCN3CCOCC3)c3ccccc23)cc1 [BIRB 796 (Doramapimod)] | 1.54 |
| C[C@]1(O)C[C@@H](c2nc(-c3ccc4ccc(-c5ccccc5)nc4c3)c3c(N)nccn32)C1 [OSI-906 (Linsitinib)] | 1.12 |
| Clc1ccc(C2(c3ccc(-c4cn[nH]c4)cc3)CCNCC2)cc1 | 2.95 |
| N=C(N)c1ccc(OCCCCCOc2ccc(C(=N)N)cc2)cc1 [Pentamidine] | 1.54 |
| CC(C)OC(=O)CCC/C=C\C[C@@H]1[C@@H](/C=C/[C@@H](O)COc2cccc(C(F)(F)F)c2)[C@H](O)C[C@@H]1O [Travoprost] | 0.945 |

These compounds were tested on A549 in the same assay as above. Details: 48 h.
Method in brief: as §1

| SMILES | Euclidean distance |
| --- | --- |
| CN(C)Cc1ccc(-c2nc3cccc4c3n2CCNC4=O)cc1 | 1.77 |
| C[C@@]1(c2cc(-c3cncnc3)c(F)cc2F)CCSC(N)=N1 | 1.07 |
| COCCOc1ccc2c(c1)ncn2-c1ccc2cccc(N3CCC(N)CC3)c2n1 | 3.24 |
| CCc1c(C(=O)NCCc2ccc(N3CCCCC3)cc2)[nH]c2ccc(Cl)cc12 | 1.48 |
| NS(=O)(=O)c1cc2c(cc1Cl)NCNS2(=O)=O [Hydrochlorothiazide] | 1.08 |
| COc1ccc(-c2cc(=S)ss2)cc1 [Anethole trithione] | 1.04 |
| CNC(=O)CN(CCN(CCN(CC(=O)[O-])CC(=O)NC)CC(=O)[O-])CC(=O)[O-].[Gd+3] [Gadodiamide] | 1.55 |
| Cc1ccc2c(=O)c3cccc(CC(=O)O)c3oc2c1C [DMXAA (Vadimezan)] | 0.921 |
| CCN(CC)CCOC(=O)C(c1ccccc1)c1ccccc1 [Adiphenine HCl] | 0.625 |
| C=CCc1cc(OC)c(O)c(C(=O)NCCO)c1 [Alibendol] | 0.655 |
| c1ccc(C2CN3CCSC3=N2)cc1 (single isomer, unassigned; (-)) [(-)-Tetramisole] | 1.23 |
| C=CCn1c(=O)c2cnc(Nc3ccc(N4CCN(C)CC4)cc3)nc2n1-c1cccc(C(C)(C)O)n1 | 2.56 |
| COc1cc(NS(=O)(=O)c2ccc(N)cc2)nc(OC)n1 [Sulphadimethoxine] | 1.11 |
| CC(C)C(=O)c1c(C(C)C)nn2ccccc12 [Ibudilast] | 0.58 |
| C[C@@H]1CN(CC(=O)Nc2ccc3c(c2)Cc2cccc(-c4cc(=O)cc(N5CCOCC5)o4)c2S3)C[C@H](C)O1 | 1.25 |
| O=C(NOCC(O)CO)c1cc(Br)c(F)c(F)c1Nc1ccc(I)cc1F (stereo not given) | 2.76 |
| Nc1cccc(-c2cc3c(Oc4cccc(O)c4)ncnc3[nH]2)c1 | 3.48 |
| NCCCCCC(=O)O | 1.89 |
| CC[C@H]1OC(=O)[C@H](C)[C@@H](O[C@H]2C[C@@](C)(OC)[C@@H](O)[C@H](C)O2)[C@H](C)[C@@H](O[C@@H]2O[C@H](C)C[C@H](N(C)C)[C@H]2O)[C@](C)(O)C[C@@H](C)/C(=N\OCOCCOC)[C@H](C)[C@@H](O)[C@]1(C)O [Roxithromycin] | 0.649 |
| COc1cc(Nc2nc3ccccc3nc2NS(=O)(=O)c2ccc(NC(=O)c3ccc(C)c(OC)c3)cc2)cc(OC)c1 | 1.26 |

| SMILES | Euclidean distance |
| --- | --- |
| O=C(O)Cc1ccccc1Nc1c(Cl)cccc1Cl [Diclofenac Sodium] | 0.988 |
| CCCCCCCCCCCCc1ccc(S(=O)(=O)Nc2nncs2)cc1 | 1.57 |
| CCCCOc1c(C(=O)c2c(F)cc(C)cc2F)c[nH]c2nncc1-2 | 2.16 |
| CCCNC(=O)Nc1ccc(Oc2ncnc3cc(OC)c(OC)cc23)cc1Cl | 0.789 |
| CS(=O)(=O)c1cccc(CNc2nc(Nc3ccc4c(c3)CCC(=O)N4)ncc2C(F)(F)F)c1 | 2.6 |
| CN(C)Cc1cccc(N/C(=C2\C(=O)Nc3cc(C(N)=O)ccc32)c2ccccc2)c1 | 1.06 |
| CC(C)C[C@@H](C(=O)N[C@H](C(=O)OC1CCCC1)c1ccccc1)[C@H](O)C(=O)NO [Tosedostat (CHR2797)] | 1.35 |
| CC(C)[C@H](O)C(=O)N[C@@H](C)C(=O)N[C@@H]1C(=O)N(C)CCc2ccccc21 | 1.34 |
| N=c1ccn2c(n1)O[C@H]1[C@H](O)[C@@H](CO)O[C@H]12 [Cyclocytidine HCl] | 2.7 |
| O=NN(CCCl)C(=O)NCCCl [Carmustine] | 0.741 |
| CC(C)c1cnn2c(NCc3ccccc3)cc(NCCCCCCN)nc12 | 0.869 |
| CN(C)Cc1cccc(N=C(c2ccccc2)c2c(O)[nH]c3cc(C(=O)N(C)C)ccc23)c1 | 0.99 |
| O=S(=O)(NCCNC/C=C/c1ccc(Br)cc1)c1cccc2cnccc12 | 1.32 |
| CCOC(=O)[C@H](CCc1ccccc1)N[C@H]1CCCN2CCC[C@@H](C(=O)O)N2C1=O [Cilazapril Monohydrate] | 1.31 |
| Cc1cc(NC(=O)Nc2ccc(N(C)C)cc2)c2cc(F)cc(F)c2n1 | 1.16 |
| Cc1ccc(-n2nc(C(C)(C)C)cc2NC(=O)Nc2ccc(OCCN3CCOCC3)c3ccccc23)cc1 [BIRB 796 (Doramapimod)] | 0.959 |
| C[C@]1(O)C[C@@H](c2nc(-c3ccc4ccc(-c5ccccc5)nc4c3)c3c(N)nccn32)C1 [OSI-906 (Linsitinib)] | 1.34 |
| Clc1ccc(C2(c3ccc(-c4cn[nH]c4)cc3)CCNCC2)cc1 | 3.29 |
| N=C(N)c1ccc(OCCCCCOc2ccc(C(=N)N)cc2)cc1 [Pentamidine] | 2.11 |
| CC(C)OC(=O)CCC/C=C\C[C@@H]1[C@@H](/C=C/[C@@H](O)COc2cccc(C(F)(F)F)c2)[C@H](O)C[C@@H]1O [Travoprost] | 0.886 |
